{
  "source": "PubChem BioAssay (NCATS)",
  "note": "Records with an inconclusive call do not appear. Values without a mark were called inactive. The source made the active and inactive calls. Calls follow the shape of the dose curve; as a rule, active = well fitted cell-killing curve with a large enough effect; inconclusive = small, poorly fitted or top-dose-only effect, or effect the other way; inactive = no such curve, though single readings can be large or run the other way. Potency is read from the fitted curve at half-maximal effect.",
  "data": [
    {"test": "Quantitative High-Throughput drug screen in 47 multiple myeloma cell lines against the NCATS MIPE library collection: ARP1_JJKsccF8 cell viability assay (AID 1918928; also: nearly all actives have a fitted effect of over 40% in size)", "details": "ARP1 myeloma cells viability, CellTiter-Glo ATP, 48 h; series mostly up to 45.8 µM; viability: at the top concentration", "text": "PI: Beverly A. Mock Ph.D.\nLaboratory of Cancer Biology and Genetics,\nCenter for Cancer Research, National Cancer Institute,\nNational Institute of Health, Bethesda, Maryland\nDrug resistance and disease progression are common in multiple myeloma (MM) patients, underscoring the need for new therapeutic combinations. […] We hypothesized that effective combinations would reduce MYC expression and enhance p16 activity. […] These preclinical data identify potentially useful drug combinations for evaluation in drug-resistant MM and reveal potential mechanisms of combined drug sensitivity.\nDescribed herein is the primary MIPE qHTS used to cherrypick compounds. Validated compounds were then further tested for potential synergistic activiy.\n[1] Peat TJ, Gaikwad SM, Dubois W, Gyabaah-Kessie N, Zhang S, Gorjifard S, Phyo Z, Andres M, Hughitt VK, Simpson RM, Miller MA, Girvin AT, Taylor A, Williams D, D'Antonio N, Zhang Y, Rajagopalan A, Flietner E, Wilson K, Zhang X, Shinn P, Klumpp-Thomas C, McKnight C, Itkin Z, Chen L, Kazandijian D, Zhang J, Michalowski AM, Simmons JK, Keats J, Thomas CJ, Mock BA. Drug combinations identified by high-throughput screening promote cell cycle transition and upregulate Smad pathways in myeloma. Cancer Lett. 2023 Aug 1;568:216284. doi: 10.1016/j.canlet.2023.216284. Epub 2023 Jun 24. PMID: 37356470; PMCID: PMC10408729.\nSEQUENCE No. (e.g., 1, 2, 3, etc.); […] (e.g., Cells, Incubation, Reagent, etc.); VALUE and DESCRIPTION.\n1; Cells; 5 uL; white, solid bottom 1536-well Greiner assay plate.\n2; Compounds; 23 nL; Kalypsis pin tool (Wako USA) equipped with a 1536-well pin head to transfer to the assay plates.\n3; Incubation; 48 hours; 37C incubation.\n4; Reagent;5uL; CellTiter Glo (Promega).\n5; Detector; 425V; Luminescence; Viewlux PerkinElmer.\nNOTES (numbers refer to Sequence numbers above)\n1. The cell-based screening methods employed in this study were like those previously published. Briefly, the corresponding myeloma cell lines were screened in 1,536-well plates with 500 cells, 5-uL per well for inhibition of cell viability (assessed by measuring ATP levels with CellTiterGlo).\n2. NCATS MIPE 4.0 library of approved and investigational drugs were added using the Kalypsis pin tool. Wells treated with DMSO only for 100% viability and media only cells for 0% viability were used as controls.\n3. The assay plates were covered and incubated for 48 hours in a 37C, 5% CO2 incubator with controlled humidity.\n4. After 48 hours, CellTilter-GloTM luminescent substrate mix (Promega) reagent was added to the assay plate and plates we incubated for 5 min at room temperature.\n5. Signal was measured as median relative luminescence units on a ViewLux (PerkinElmer) multiplate reader.\n[1] Heske CM, Davis MI, Baumgart JT, Wilson K, Gormally MV, Chen L, Zhang X, Ceribelli M, Duveau DY, Guha R, Ferrer M, Arnaldez FI, Ji J, Tran HL, Zhang Y, Mendoza A, Helman LJ, Thomas CJ. Matrix Screen Identifies Synergistic Combination of PARP Inhibitors and Nicotinamide Phosphoribosyltransferase (NAMPT) Inhibitors in Ewing Sarcoma. Clin Cancer Res. 2017 Dec 1;23(23):7301-7311. doi: 10.1158/1078-0432.CCR-17-1121. Epub 2017 Sep 12. PMID: 28899971; PMCID: PMC6636827.", "units": {"viability": "%"}, "values": [
      {"smiles": "CCOP(=O)(OCC)C(C)NC(=O)N(CCCl)N=O", "note": "(stereo not given)", "viability": 98.8},
      {"smiles": "COC1=C[C@@H]2[C@@H]3Cc4ccc(OC)c(O)c4[C@]2(CCN3C)CC1=O", "Potency": "26400 nM (active)"},
      {"smiles": "N=c1c2c(-c3ccccc3)c(-c3ccccc3)n(Cc3ccccc3)c2ncn1C1CCC(O)CC1", "note": "(stereo not given)", "Potency": "14800 nM (active)"},
      {"smiles": "CC=C(C)C(=O)N[C@@H](c1ccccc1)[C@@H](O)C(=O)O[C@H]1C[C@@]2(O)[C@@H](OC(=O)c3ccccc3)[C@@H]3[C@]4(OC(C)=O)CO[C@@H]4C[C@H](O)[C@@]3(C)C(=O)[C@H](OC(C)=O)C(=C1C)C2(C)C", "viability": 10.8},
      {"smiles": "C[C@@]12OC(=O)[C@]1([C@@H](O)[C@@H]1C=CCCC1)NC(=O)[C@H]2CCCl", "Potency": "10.5 nM (active)"},
      {"smiles": "CC(C)N(CCNC(=O)CN1CCCC1=O)C(C)C", "viability": 108},
      {"smiles": "C[C@]12CC[C@H](O)CC1=CC[C@H]1[C@H]3CCC(=O)[C@@]3(C)CC[C@@H]12", "viability": 101},
      {"smiles": "COc1cc([C@@H]2c3cc4c(cc3[C@@H](O)C3COC(=O)C32)OCO4)cc(OC)c1O", "note": "(stereo not given in full)", "Potency": "20.9 nM (active)"},
      {"smiles": "COc1ccc2c(c1)[C@]13CCCCC1C(C2)N(C)CC3", "note": "(stereo not given in full)", "viability": 108},
      {"smiles": "CCCN1CCO[C@@H]2c3cc(O)ccc3OC[C@@H]21", "viability": 77.9},
      {"smiles": "COc1ccc(C(=O)c2c(C)n(CCN3CCOCC3)c3cc(I)ccc23)cc1", "Potency": "23500 nM (active)"},
      {"smiles": "C[C@@H]1CC[C@H]2[C@@H](C)C(=O)O[C@@H]3O[C@@]4(C)CC[C@H]1[C@]32OO4", "Potency": "332 nM (active)"},
      {"smiles": "CC(C)(O)C=CC(=O)[C@](C)(O)[C@H]1[C@H](O)C[C@]2(C)[C@@H]3CC=C4[C@@H](C=C(O)C(=O)C4(C)C)[C@]3(C)C(=O)C[C@@]12C", "Potency": "66.2 nM (active)"},
      {"smiles": "CC(C)N[C@@H]1CCn2c(=O)[nH]c3cccc(c32)[C@@H]1O", "Potency": "11800 nM (active)"},
      {"smiles": "CC(C)[C@H]1C(=O)N[C@H](CO)Cc2c[nH]c3cccc(c23)N1C", "viability": 104},
      {"smiles": "C1=C2CCCN[C@H]2[C@@H]2C[C@H]1[C@@H]1CCCCN1C2", "viability": 113},
      {"smiles": "O=[N+]([O-])c1ncc[nH]1", "viability": 103},
      {"smiles": "COc1ccc2c(c1)CN(C)CC2c1ccc(Cl)c(Cl)c1", "note": "(stereo not given)", "Potency": "20900 nM (active)"},
      {"smiles": "O=C(Oc1ccc([N+](=O)[O-])cc1)N1CCC(C(O)(c2ccc3c(c2)OCO3)c2ccc3c(c2)OCO3)CC1", "viability": 95.5},
      {"smiles": "C[C@]12CC[C@H]3[C@@H](CCC4=CC(=O)CC[C@@]43C)[C@H]1CC[C@H]2O", "viability": 98.4},
      {"smiles": "CCNC(=O)C[C@@H]1N=C(c2ccc(Cl)cc2)c2cc(OC)ccc2-n2c(C)nnc21", "Potency": "372 nM (active)"},
      {"smiles": "Cc1nc(-c2ccc(-c3ccc(C(=O)N4CCc5cc6c(cc54)C4(CCN(C)CC4)CO6)cc3)c(C)c2)no1", "viability": 116},
      {"smiles": "O=c1[nH]c2ccccc2n1C1CCN(Cc2ccc(-c3[nH]c4cc5ncnc5cc4nc3-c3ccccc3)cc2)CC1", "Potency": "14800 nM (active)"},
      {"smiles": "CC=C(C)C(=O)O[C@H]1C(C)=C2[C@@H]3OC(=O)[C@@](C)(O)[C@@]3(O)[C@@H](OC(=O)CCC)C[C@](C)(OC(C)=O)[C@@H]2[C@@H]1OC(=O)CCCCCCC", "Potency": "29.6 nM (active)"},
      {"smiles": "CCN1C[C@]2(OC(=O)c3ccccc3NC(C)=O)CC[C@H](OC)[C@@]34[C@H]5CC6[C@@H](OC)C[C@](O)(C(C[C@@H]23)[C@@H]14)[C@@]5(O)[C@@H]6OC", "viability": 105},
      {"smiles": "O=C(Nc1ccncc1)C(=O)c1cn(Cc2ccc(Cl)cc2)c2ccccc12", "Potency": "74.3 nM (active)"},
      {"smiles": "CC1=NN=C(c2ccc(N)cc2)c2cc3c(cc2C1)OCO3", "viability": 103},
      {"smiles": "NC1CC1c1ccccc1", "note": "(stereo not given)", "viability": 95.9},
      {"smiles": "C[C@@H]1[C@H](O)[C@@H](C)C=CC=CCCC=CC=CC=CC=C[C@H](O[C@H]2O[C@@H](C)[C@H](O)[C@@H](N)[C@@H]2O)CC2O[C@](O)(C[C@@H](O)[C@H](O)CC[C@@H](O)C[C@@H](O)C[C@@H](O)CC(=O)O[C@H]1C)C[C@H](O)[C@H]2C(=O)O", "viability": 108},
      {"smiles": "CC(C)(C)c1cc(C=C(C#N)C#N)cc(Br)c1O", "Potency": "26400 nM (active)"},
      {"smiles": "CCCCCC[C@H]1C(=O)O[C@H](C)[C@H](NC(=O)c2cccc(NC=O)c2O)C(=O)O[C@@H](C)[C@@H]1OC(=O)CC(C)C", "Potency": "41.8 nM (active)"},
      {"smiles": "CC(=O)O[C@@]12CO[C@H]1C[C@H](O)[C@@]1(C)C(=O)[C@H](O)C3=C(C)[C@@H](O)C[C@@](O)([C@@H](OC(=O)c4ccccc4)[C@@H]21)C3(C)C", "Potency": "2640 nM (active)"},
      {"smiles": "CC(C)(C)[C@]1(O)C[C@@H]2OC(=O)C[C@@]23C(=O)O[C@@H]2OC(=O)[C@H](O)C213", "note": "(stereo not given in full)", "viability": 91.1},
      {"smiles": "CC[C@H]1C=CC=CC[C@@H](C)[C@H](O)[C@@](C)(O)C(=O)[C@@H](C)[C@H](O)[C@@H](C)C(=O)[C@@H](C)[C@H](O)[C@@H](C)C=CC(=O)O[C@@H]2[C@@H](C)[C@H](CC1)O[C@]1(CC[C@H](C)[C@H](C[C@@H](C)O)O1)[C@H]2C", "Potency": "2.1 nM (active)"},
      {"smiles": "NC1=NC(=O)N2CC12", "note": "(stereo not given)", "viability": 94.9},
      {"smiles": "Oc1ccc2c3c1O[C@H]1c4[nH]c5c(c4C[C@@]4(O)[C@@H](C2)N(CC2CC2)CC[C@]314)C[C@@]1(O)[C@H]2Cc3ccc(O)c4c3[C@@]1(CCN2CC1CC1)[C@H]5O4", "viability": 127},
      {"smiles": "C[C@@H]1O[C@@H](O[C@@H]2C=C3CC[C@@H]4[C@@H](CC[C@]5(C)[C@H](c6ccc(=O)oc6)CC[C@@]45O)[C@@]3(C)CC2)[C@H](O)[C@H](O)[C@H]1O", "Potency": "20.9 nM (active)"},
      {"smiles": "CC(=O)OCC1=C(C(=O)O)N2C(=O)[C@@H](N)[C@@H]2SC1", "viability": 111},
      {"smiles": "CC[C@@]1(O)C(=O)OCc2c1cc1n(c2=O)Cc2cc3ccccc3nc2-1", "Potency": "118 nM (active)"},
      {"smiles": "O=C(Oc1ccc([N+](=O)[O-])cc1)N1CCN(Cc2cccc(Oc3ccccc3)c2)CC1", "viability": 77.5}
    ]}
  ]
}
